# Screening data as filed in PubChem BioAssay.
# Most compounds without a hit are left out; they make up all but 11% or so of the library.
# HEK cytotox: cytotoxic compounds in HEK 293 cells. HEK 293 viability, ATP luminescence (CellTiter-Glo), 48-72 h. Potency, µM (titrated, usually from 115 µM), for inactives: top-dose activity change, negative = cytotoxicity, usual class: inhibitors. 6.6% of 94,000 active; also: % is scaled to controls: 0 for no effect and ±100 for the full control effect; nearly all actives have a fitted effect of over 60% in size
#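 CellTiter-Glo luminescence (cellular ATP) was read after 48 or 72 hr of compound exposure at 37 degree Celsius. Cells were HEK 293 plated at 250 cells/well.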
# 3T3 cytotox: NIH 3T3 cell cytotoxicity; NIH 3T3 viability, CellTiter-Glo ATP luminescence, 48-72 h; Potency, µM (highest dose often 96.7 µM), for the others: top-dose activity change, negative = cytotoxicity, most hits filed as inhibitors; 4.3% of 94,000 active; AID 1345082; also: % is scaled to controls: 0 for no effect and ±100 for the full control effect; nearly all actives have a fitted effect of over 55% in size
#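 First NIH 3T3 cells are plated at 400 cells/well; next compound is pinned in; then plates incubate 48 or 72 hr at 37 °C; finally CellTiter-Glo is added and luminescence read after 10 min.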
# NPR1 antag: antagonists of human natriuretic peptide receptor Npr1; P16066; HEK293 hNpr1 GloSensor cGMP, ANP-stimulated luminescence; Potency, µM (titrated, usually from 46.3 µM), without a hit: at the top dose activity change, negative = inhibition, most hits filed as inhibitors; 1.6% of 76,000 active; AID 1347048; calls by dose curve; also: % is scaled to controls: 0 for no effect and ±100 for the full control effect; nearly all actives have a fitted effect of over 60% in size
# Target sequence (P16066 whole entry, looked up): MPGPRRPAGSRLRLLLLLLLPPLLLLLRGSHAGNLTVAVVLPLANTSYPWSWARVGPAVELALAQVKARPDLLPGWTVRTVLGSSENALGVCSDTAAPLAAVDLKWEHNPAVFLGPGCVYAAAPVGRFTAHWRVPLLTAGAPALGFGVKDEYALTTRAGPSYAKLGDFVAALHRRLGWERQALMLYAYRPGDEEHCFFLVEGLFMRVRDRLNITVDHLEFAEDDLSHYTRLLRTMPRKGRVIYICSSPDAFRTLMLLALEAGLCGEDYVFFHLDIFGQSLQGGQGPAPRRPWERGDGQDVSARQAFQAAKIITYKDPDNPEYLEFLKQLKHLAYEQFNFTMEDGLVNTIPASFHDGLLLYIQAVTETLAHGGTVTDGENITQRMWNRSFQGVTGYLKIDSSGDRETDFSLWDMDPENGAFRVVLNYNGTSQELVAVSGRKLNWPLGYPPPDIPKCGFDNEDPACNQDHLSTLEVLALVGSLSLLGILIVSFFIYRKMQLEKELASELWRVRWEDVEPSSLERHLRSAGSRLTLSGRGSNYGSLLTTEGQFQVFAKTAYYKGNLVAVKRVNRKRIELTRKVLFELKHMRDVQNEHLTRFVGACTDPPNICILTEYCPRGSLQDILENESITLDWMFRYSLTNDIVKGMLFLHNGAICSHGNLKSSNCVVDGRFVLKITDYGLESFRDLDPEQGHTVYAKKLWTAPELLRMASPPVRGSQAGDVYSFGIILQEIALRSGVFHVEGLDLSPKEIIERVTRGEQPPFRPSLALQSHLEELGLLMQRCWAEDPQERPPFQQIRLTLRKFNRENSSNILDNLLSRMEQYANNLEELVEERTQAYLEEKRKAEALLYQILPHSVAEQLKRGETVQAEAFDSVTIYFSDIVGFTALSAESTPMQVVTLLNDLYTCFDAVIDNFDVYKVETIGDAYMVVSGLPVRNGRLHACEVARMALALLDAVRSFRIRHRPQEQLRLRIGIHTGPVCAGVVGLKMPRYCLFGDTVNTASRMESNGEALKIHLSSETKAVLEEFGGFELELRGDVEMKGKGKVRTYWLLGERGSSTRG
#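 HEK293 cells stably expressing human Npr1 and cGMP GloSensor pGS-40F, loaded 2 h with 2% GloSensor reagent, given compound 30 min at room temperature. Luminescence read before and 20 min after 0.1 nM hNppA.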
# FLuc inh-1: Photinus pyralis luciferase inhibition. Potency, µM (highest dose often 115 µM), usual class: inhibitors. purified P. pyralis luciferase, luminescence, biochemical. 2.5% of 76,000 active. AID 1347043; also: % is scaled to controls: 0 for no effect and ±100 for the full control effect; nearly all actives have a fitted effect of over 65% in size
#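 Cell-free enzyme assay, 10nM P. pyralis luciferase, luciferin and ATP each at 10uM. Inhibition profiled over a 6-point titration, read as luminescence.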
# FLuc SDR no ATP: binders stabilizing firefly luciferase, without ATP | shares compounds with FLuc inh-1 | Purified FLuc-C-HiBiT, Nano-Glo HiBiT luminescence, no ATP | Potency, µM (series often up to 32.7 µM), without a hit: top-dose activation (signal gain), usual class: activators | 7.8% of 1,300 active | AID 1963318; also: nearly all actives have a fitted effect of over 55% in size
# FLuc SDR ATP: firefly luciferase binding stabilization, ATP added. 8.7% of 1,300 active. shares compounds with FLuc inh-1. AID 1963319. Potency, µM (series often up to 32.7 µM), for the others: at the top dose activation (gain of signal), hits mostly activators. purified FLuc-C-HiBiT + ATP, HiBiT complementation luminescence;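 also: signal reports ligand binding via conformational change of the enzyme rather than luciferase catalysis; % of control where 0% means no effect; nearly all actives have a fitted effect of over 55% in size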
# FLuc inh-2: inhibitors of firefly luciferase enzymatic activity | Potency, µM (titrated, usually from 32.7 µM), for the others: top-dose activity change, negative = inhibition, usual class: inhibitors | 42% of 1,300 active | AID 1963320 | shares compounds with FLuc inh-1 | purified FLuc-C-HiBiT enzyme, luciferin luminescence; also: % is scaled to controls: 0 for no effect and ±100 for the full control effect; nearly all actives have a fitted effect of over 70% in size
# The depositor's hits bear a star; i = inactive; ? = inconclusive; nt = no result given; [ ] = another dose, or the depositor's remark. Unless noted, calls follow the shape of the dose curve; as a rule, active = well fitted curve in the direction sought with a large enough effect; inconclusive = small, poorly fitted or top-dose-only effect, or another doubt; inactive = no such curve, though single readings can be large; an effect the other way counts as inactive or inconclusive. Potency is read from the fitted curve at half-maximal effect.
SMILES,HEK cytotox,3T3 cytotox,NPR1 antag,FLuc inh-1,FLuc SDR no ATP,FLuc SDR ATP,FLuc inh-2
COc1ccc(CN2C(=O)COC[C@H]2C(=O)Nc2ccc3c(c2)OCCO3)c(OC)c1,-1%,0%,-6%,?,nt,nt,nt
Fc1ccc2c(c1)nc1n2[C@@H](CNCc2ccccn2)COC1,?,?,-8%[70.6 µM],i,nt,nt,nt
O=C(COc1ccccc1[N+](=O)[O-])Nc1cccc(-c2nc3ccccc3s2)c1,nt,nt,nt,nt,12%,10%,-14%
Cc1nc(CN2CCOc3c(O)cc(-c4nc5ccccc5s4)cc3C2)no1,?,-23%,-1%,i,14%,7%,-11%
Cc1cc(C(F)(F)F)nc(CCNC(=O)C2NCCc3[nH]cnc32)n1 (stereo not drawn),i,2%,0%,i,nt,nt,nt
C[S+](=O)([O-])NC1CC2(CCN(C(=O)c3ccccc3)CC2)c2ccccc21 (stereo not drawn),0%,?,nt,nt,nt,nt,nt
Cc1cc(C(=O)N2CC(c3nnc(-c4ccncc4)o3)C3(CCOCC3)C2)nn1C (stereo not drawn),-4%,?,-12%,i,nt,nt,nt
Cc1ccc(C2Cn3nnc(-c4nc(-c5cccc(Cl)c5)no4)c3CO2)c(C)c1 (stereo not drawn),13%,-1%,1%,i,nt,nt,nt
CC(C)c1nc(CNC(=O)c2ccc(NC3CCCCC3)nc2)no1,-18%,-22%,-11%,i,nt,nt,nt
COc1ccc(-c2nnc(SC(C)C(=O)O)o2)cc1 (stereo not drawn),nt,nt,nt,nt,?,?,?
O=C(Nc1ccc(-c2nc3ccccc3s2)c(O)c1)c1ccc(Br)cc1,nt,nt,nt,nt,15%,10%,5%
O=C(c1cc(F)cc(F)c1)N1CCC(Cc2nc(-c3ccc(F)cc3)no2)CC1,?,?,?,i,nt,nt,nt
COc1cccc(C(=O)NCCn2ccn3nc(-c4ccc(C)c(C)c4)cc3c2=O)c1OC,?,-23%,-12%,5.6µM*,23%,17%,7.9µM*
O=C(O)c1cccc(-c2noc(-c3cc([N+](=O)[O-])cc([N+](=O)[O-])c3)n2)c1,nt,nt,nt,nt,6%,?,3.1µM*
Cc1cc(=O)n(CC(=O)Nc2ccc(F)cc2)c(-c2ccc(F)cc2)n1,?,-7%,-21%,i,nt,nt,nt
CC(C)Cn1nc2n(c1=O)CCN(S(=O)(=O)c1cc(F)ccc1F)CC2,-3%,-10%,7%,i,nt,nt,nt
Cn1ccnc1CN1C(=O)CO[C@H]2CN(Cc3c[nH]c4ccccc34)C[C@H]21,?,-22%[174 µM],1%[70.6 µM],i,nt,nt,nt
Cc1cccc(-n2ncc3c(N4CCCCCC4)ncnc32)c1,nt,nt,nt,nt,5µM*,?,0.88µM*
CC(=O)N[C@@H]1C=C[C@@H](c2c(C)nn(-c3ccc(C(F)(F)F)cc3)c2C)C1,79µM*,89µM*,?,14µM*,16%[49.3 µM],?,?
Cc1c(C(=O)Nc2cccc(-c3nc4ccccc4s3)c2)oc2ccccc12,nt,nt,nt,nt,9%,10%,-26%
CCOCC1(C)COc2ccc(C(=O)N(C)c3ccccc3)cc2N1 (stereo not drawn),?,-18%[138 µM],-13%[70.6 µM],i,nt,nt,nt
COc1cccc2cc(C(=O)Nc3ccc(C)cc3)c(=O)oc12,nt,nt,nt,nt,28%,20%,?
CN(c1cc(=O)c2ccnc(Nc3ccn(C)n3)c2o1)C1CCOCC1,-17%[172 µM],?,4%[70.6 µM],i,nt,nt,nt
O=C(Nc1ccc(Cl)cc1)N1CCn2c(nn(-c3ccc(F)cc3)c2=O)C1,?,?,-2%,i,nt,nt,nt
C#CCNC(=O)c1nc2cccnc2n(Cc2ccc(OC)cc2)c1=O,-17%,-19%,nt,nt,nt,nt,nt
SMILES,HEK cytotox,3T3 cytotox,NPR1 antag,FLuc inh-1,FLuc SDR no ATP,FLuc SDR ATP,FLuc inh-2
Cc1ccc(NC(=O)CCc2c(C)nc3cc(-c4ccccc4)nn3c2C)cc1F,nt,nt,nt,nt,13%,?,?
O=C(NC1CC1)c1cc(-c2cccc(C(F)(F)F)c2)c2nncn2n1,-29%,-29%,nt,nt,nt,nt,nt
O=C(CCc1ccccc1)N1CCCC(CN2CCCC2)CC1 (stereo not drawn),-21%,?,-5%,i,nt,nt,nt
c1ccc(CNc2cc(-c3cc(N4CCCCC4)ncn3)c3cc[nH]c3n2)nc1,?,?,-2%,7.9µM*,24%,12%,9.9µM*
O=C1CCCN1CCCN1C(=O)[C@@H]2C[C@@H](O)CN2C2(CN(Cc3ccc(OC(F)(F)F)cc3)C2)C1=O,-8%,-23%,-10%,i,nt,nt,nt
Clc1ccc2c(c1)-n1cc(-c3ccccc3)nc1CO2,nt,nt,nt,nt,16%,11%,-19%
Cc1ccc(CN2C(=O)COC[C@H]2C(=O)Nc2cccc(C)c2)cc1,i,-2%,-4%,i,nt,nt,nt
COCCNC(=O)[C@@H]1C[C@@H](O)CN1C1CCN(C(=O)CC2CCCCC2)CC1,0%,-8%,-13%,i,nt,nt,nt
Cc1oc2ccn(Cc3cccc(F)c3)c(=O)c2c1C(=O)NCc1cccc(F)c1,?,?,-16%,i,nt,nt,nt
CN(C)c1ccc(CN2CCC3(CC2)CC(=O)c2ccc(Cl)cc2O3)cc1,?,?,14%,i,nt,nt,nt
COc1ccc(C(=O)N2CCC3(CC(C(C)C)=NO3)C2)cc1 (stereo not drawn),1%,0%,nt,nt,nt,nt,nt
Fc1ccc(CN2CCCC3(CC(c4cccc(C(F)(F)F)c4)=NO3)C2)cc1 (stereo not drawn),?,?,-25%,i,nt,nt,nt
O=C1NCCCCCCN(Cc2ccncc2)[C@@H]2CN(C(=O)Nc3ccc4c(c3)OCCO4)CC[C@H]12,-21%,?,-3%,11µM*,20%,17%,?
COc1ccc(-n2nc3n(c2=O)CCN(C(=O)c2ccccc2OC)C3)cc1,-19%,-29%,nt,nt,nt,nt,nt
O=C1CCN(S(=O)(=O)c2ccccc2)CCCN(Cc2ccccn2)CCN1,-28%,?,2%,i,nt,nt,nt
COc1ccc2cc(C3CN(C(=O)CNC(=O)C(C)C)CCO3)ccc2c1 (stereo not drawn),-25%,-19%,4%,8.9µM*,?,?,?
Cc1ccccc1-c1cc(C(=O)NCCC(N)=O)c2c(c1)N(C)CCO2,-29%[172 µM],?,2%[70.6 µM],i,nt,nt,nt
Cn1cc(/C=C2\C(=O)Nc3cccnc32)c2ccccc21,nt,nt,nt,nt,17%,10%,?
COc1cccc(CN2CCc3nc(C(=O)Nc4nc(C)cs4)oc3CC2)c1,?,?,-20%[70.6 µM],7.1µM*,?,17%[49.3 µM],?
COC(=O)CNC(=O)C1CCCN(Cc2cccc(-c3ccccc3OC)c2)C1 (stereo not drawn),-26%,?,nt,nt,nt,nt,nt
Cc1ccc(-c2cc3c(=O)n(CCNC(=O)c4cccnc4)ccn3n2)c(C)c1,?,?,5%,8.9µM*,30%,?,?
